Test results as given in PubChem BioAssay AID652016 (National Center for Advancing Translational Sciences (NCATS), 2013).
Records with an inconclusive call do not appear. Active and inactive are the calls of the source. Calls follow the shape of the dose curve; as a rule, active = well fitted inhibition curve with a large enough effect; inconclusive = small, poorly fitted or top-dose-only effect; inactive = flat fitted curve, though single readings scatter.

These molecules were tested against Luciferin 4-monooxygenase (Photinus pyralis) (UniProt P08659) (assay: qHTS Assay for Inhibitors of Firefly Luciferase from the GSK Published Protein Kinase Inhibitor Set). Conditions: purified firefly luciferase, luminescence inhibition; series mostly up to 57.5 µM; activity change, negative = inhibition: at the top concentration.
Procedure, shortened: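 Purified P. pyralis luciferase, 10nM, with 10uM D-luciferin and 10uM ATP in 50mM Tris acetate pH 7.5, 10mM Mg acetate, 0.01% Tween-20, 0.05% BSA. Titration ~60uM to 300pM; luminescence read after about 5 min.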
% is scaled to controls: 0 for no effect and ±100 for the full control effect; potency is read from the fitted curve at half-maximal effect.

Chain of Luciferin 4-monooxygenase (Photinus pyralis) (P08659 whole entry, looked up): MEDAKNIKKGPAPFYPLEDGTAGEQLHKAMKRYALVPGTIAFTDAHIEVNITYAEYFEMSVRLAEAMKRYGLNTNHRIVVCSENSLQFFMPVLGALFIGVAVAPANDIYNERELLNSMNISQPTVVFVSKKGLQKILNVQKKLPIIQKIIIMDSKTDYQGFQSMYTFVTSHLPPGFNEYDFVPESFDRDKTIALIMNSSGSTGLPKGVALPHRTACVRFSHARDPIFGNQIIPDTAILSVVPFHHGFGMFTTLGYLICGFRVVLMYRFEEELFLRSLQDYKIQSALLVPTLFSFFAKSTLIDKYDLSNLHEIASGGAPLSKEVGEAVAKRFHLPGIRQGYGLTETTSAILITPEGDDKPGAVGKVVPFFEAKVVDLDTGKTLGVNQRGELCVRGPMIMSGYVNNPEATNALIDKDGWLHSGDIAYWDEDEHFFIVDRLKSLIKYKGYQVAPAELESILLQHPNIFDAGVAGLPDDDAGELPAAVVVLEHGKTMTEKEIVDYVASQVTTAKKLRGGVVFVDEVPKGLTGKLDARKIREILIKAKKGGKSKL

Compound | activity change, negative = inhibition | Potency
Cc1ccc(NC(=O)c2ccnc(N3CCCC3)c2)cc1-c1ccc(C(=O)NCC2CC2)cc1 | -8.62% (inactive) | –
COc1ccc2cc(-c3c(-c4ccncc4)nc(-c4ccc(S(C)(=O)=O)cc4C)n3C)ccc2c1 | -2.8% (inactive) | –
COc1cc(C)c(NC(=O)CN(C)C)cc1Nc1nc(Nc2cccc(F)c2C(N)=O)c2cc[nH]c2n1 | 2.64% (inactive) | –
CCS(=O)(=O)c1ccc(OC)c(Nc2ncc(-c3cccc(-c4ccccc4F)c3)o2)c1 | -18.1% (inactive) | –
Cc1cccc(-c2[nH]ncc2-c2ccc3ncccc3n2)n1 | 13.3% (inactive) | –
Cc1ccc2c(-c3ccnc(Nc4ccccc4)n3)c(-c3ccc(F)cc3)nn2n1 | 1.59% (inactive) | –
NS(=O)(=O)c1ccc(Nc2ncc(-c3ccccc3)o2)cc1 | -5.78% (inactive) | –
CCn1c(-c2nonc2N)nc2c(C#CC(C)(C)O)ncc(OCC3CCNCC3)c21 | 6.19% (inactive) | –
NC(=O)Cc1ccccc1Oc1nccc(-c2c(-c3ccc(F)cc3)ncn2C2CCNCC2)n1 | 0.77% (inactive) | –
Cc1cc(O)cc(C)c1C=Cc1cncc(C(=O)N(C)C)c1 | 9.42% (inactive) | –
Cc1nnc(-c2ccc(C)c(-c3ccc(C(=O)NCc4ccc(Cl)cc4)cc3)c2)o1 | 3.77% (inactive) | –
O=C(Nc1ccc(Oc2ccc3nc(NC(=O)c4ccccc4)[nH]c3c2)cc1)Nc1cc(C(F)(F)F)ccc1F | -14.8% (inactive) | –
NC(=O)c1cc(-c2ccc(F)cc2)cc(-c2ccncc2)c1N | 0.778% (inactive) | –
CN(c1ccc(NC(=O)Nc2c(Cl)cccc2Cl)cc1)c1ccnc(Nc2cccc(CS(C)(=O)=O)c2)n1 | – | 580 nM (active)
CS(=O)(=O)CCNCc1nc(-c2ccc3ncnc(Nc4ccc(OCc5cccc(C(F)(F)F)c5)cc4)c3c2)cs1 | 5.22% (inactive) | –
Nc1ncc(-c2cccc(S(N)(=O)=O)c2)c2scc(-c3ccc(F)c(Cl)c3)c12 | -12.8% (inactive) | –
N#Cc1c(NC(=O)c2ccc(F)cc2)sc2c1CCCC2 | – | 919 nM (active)
